Some test systems named below: T-47D breast; BT-549 breast; MDA-MB-435 melanoma; SW-620 colon; MCF7 breast; HCT-116 colon; HCC-2998 colon; KM12 colon.
Holding throughout (experiment): NCI-60 one-dose screen, 48 h (100 = growth as untreated, 0 = no growth, -100 = all killed)

Several values for one entry are separate records, joined by “and”; a condition that tells them apart may be missing. Equal values may be shown once. The panel holds about 83,000 compounds, 20% with a hit somewhere; the sample as a whole holds those more often.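 Step 1: grow cells in 96-well plates. Step 2: add test compound at a single concentration. Step 3: incubate 48 h. Step 4: record percent growth.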 Activity calls are given as the source filed them. The calls were made as follows: active = growth percent below 10; inactive = the rest. Where a SMILES comes first, the peptide text is derived from it. [ ]: non-standard residue; d: D form. ξ: configuration not given here. ξV = CC(C)C(N)C(=O)O

Take `Nc1nc(=S)c2ncn(C3OC(CO)C(O)C3O)c2[nH]1` (stereo not given): the growth with T-47D breast (10 µM) is 121% (inactive) and 35.2% (inactive); with BT-549 breast (10 µM), 126% (inactive) and -1.38% (active); in the assay with MDA-MB-435 melanoma (10 µM), 109% (inactive) and 17.7% (inactive); with SW-620 colon (10 µM), 107% (inactive) and 35.9% (inactive); in the assay with MCF7 breast (10 µM), 123% (inactive) and 9.98% (active); in the assay with HCT-116 colon (10 µM) it was 107% (inactive) and 17.3% (inactive). Also, the growth with HCC-2998 colon (10 µM) is 109% (inactive) and 23% (inactive); in the assay on KM12 colon (10 µM), 104% (inactive) and 19.8% (inactive).

Take `NNc1ccc2ccccc2c1`: the growth is 70.2% (inactive) and 98.5% (inactive) in the assay with T-47D breast (10 µM); 96.4% (inactive) with BT-549 breast (10 µM); 98.8% (inactive) and 103% (inactive) in the assay with MDA-MB-435 melanoma (10 µM); 96.1% (inactive) with SW-620 colon (10 µM); 102% (inactive) and 90.2% (inactive) with HCT-116 colon (10 µM); 98% (inactive) in the assay with HCC-2998 colon (10 µM). In addition, in the assay on KM12 colon (10 µM), the growth is 74.3% (inactive) and 98.7% (inactive).

`CO[C@H](C(=O)[C@@H](O)[C@@H](C)O)[C@@H]1Cc2cc3cc(OC4CC(OC5CC(O)C(O)C(C)O5)C(O)C(C)O4)c(C)c(O)c3c(O)c2C(=O)[C@H]1OC1CC(OC2CC(OC3CC(C)(O)C(O)C(C)O3)C(O)C(C)O2)C(O)C(C)O1` (stereo not given in full): the growth is 7.17% (active) with T-47D breast (10 µM); -19.9% (active) in the assay with BT-549 breast (10 µM); -62.9% (active) with MDA-MB-435 melanoma (10 µM); -25.1% (active) in the assay on SW-620 colon (10 µM); -3.56% (active) in the assay with MCF7 breast (10 µM); 5.29% (active) in the assay with HCT-116 colon (10 µM). Further, the growth in the assay with KM12 colon (10 µM) is -5.71% (active).

Turning to `CCCCCCCCCCSC(=N)N`, the growth was -5.33% (active) in the assay on T-47D breast (10 µM); 85.9% (inactive) in the assay on BT-549 breast (10 µM); 30% (inactive) with MDA-MB-435 melanoma (10 µM); -5.44% (active) in the assay on SW-620 colon (10 µM); 8.06% (active) with MCF7 breast (10 µM); 23.4% (inactive) in the assay with HCT-116 colon (10 µM). Further, the growth in the assay on HCC-2998 colon (10 µM) was -27.2% (active); in the assay on KM12 colon (10 µM), 23.2% (inactive).

Turning to `OCC(O)C(O)C(O)C(/C=N/Nc1ccccc1)=N/Nc1ccccc1` (stereo not given), the growth with T-47D breast (10 µM) is 57.9% (inactive); in the assay on BT-549 breast (10 µM) it was 88.9% (inactive); with MDA-MB-435 melanoma (10 µM), 78% (inactive); in the assay on SW-620 colon (10 µM), 88.3% (inactive); with HCT-116 colon (10 µM) it was 84.4% (inactive); in the assay on HCC-2998 colon (10 µM), 84.2% (inactive). In addition, the growth with KM12 colon (10 µM) was 75.1% (inactive).

As to `COC(=O)C1=COC(C)C2C[n+]3ccc4c([nH]c5ccccc54)c3CC12` (stereo not given), the growth in the assay on T-47D breast (10 µM) was 100% (inactive) and 91.5% (inactive); in the assay with BT-549 breast (10 µM) it was 107% (inactive) and 102% (inactive); in the assay with MDA-MB-435 melanoma (10 µM), 106% (inactive) and 109% (inactive); with SW-620 colon (10 µM), 100% (inactive) and 84% (inactive); in the assay with MCF7 breast (10 µM) it was 96% (inactive) and 79.2% (inactive); with MCF7 breast (100 µM), 28.2% (inactive) and 1% (active). In addition, the growth is 98.4% (inactive) and 99.5% (inactive) in the assay on HCT-116 colon (10 µM); 111% (inactive) and 94.1% (inactive) with HCC-2998 colon (10 µM); 102% (inactive) and 97.8% (inactive) with KM12 colon (10 µM).

For `NC1=C(Cl)C(=O)c2ccccc2C1=O`, the growth in the assay with T-47D breast (10 µM) is 86.8% (inactive); in the assay with BT-549 breast (10 µM), 82.7% (inactive); in the assay with MDA-MB-435 melanoma (10 µM) it was -87.5% (active); in the assay on SW-620 colon (10 µM), 86.8% (inactive); in the assay with HCT-116 colon (10 µM) it was 54.4% (inactive); in the assay on HCC-2998 colon (10 µM) it was 101% (inactive). Also, in the assay on KM12 colon (10 µM), the growth was 65.3% (inactive).

As to `O=C(/C=C/c1cccnc1)c1ccccc1`, the growth is 86.5% (inactive) with T-47D breast (10 µM); 103% (inactive) with BT-549 breast (10 µM); 80.2% (inactive) in the assay on MDA-MB-435 melanoma (10 µM); 23% (inactive) with SW-620 colon (10 µM); 21.1% (inactive) with HCT-116 colon (10 µM); 86% (inactive) in the assay on HCC-2998 colon (10 µM). Further, in the assay on KM12 colon (10 µM), the growth was 51.4% (inactive).

Consider `COc1cccc2c1C(=O)c1c(O)c3c(c(O)c1C2=O)C[C@@](O)(C(=O)CO)C[C@@H]3OC1CC(N)C(O)C(C)O1` (stereo not given in full), for which the growth was 90.7% (inactive) in the assay on T-47D breast (0.0025 µM); 13.2% (inactive) in the assay on T-47D breast (1 µM); 39.5% (inactive) in the assay on T-47D breast (2.5 µM); -11.3% (active) with T-47D breast (10 µM); 81.9% (inactive) with BT-549 breast (0.0025 µM); 5.17% (active) in the assay with BT-549 breast (1 µM). In addition, the growth in the assay with BT-549 breast (2.5 µM) is 65.6% (inactive); in the assay with BT-549 breast (10 µM), -59.2% (active); with MDA-MB-435 melanoma (0.0025 µM), 99% (inactive); in the assay with MDA-MB-435 melanoma (1 µM) it was 50.1% (inactive); in the assay on MDA-MB-435 melanoma (2.5 µM) it was 72.5% (inactive); in the assay with MDA-MB-435 melanoma (10 µM), -83.9% (active). Moreover, the growth in the assay with SW-620 colon (0.0025 µM) is 91.7% (inactive); in the assay on SW-620 colon (1 µM), -1.05% (active); with SW-620 colon (10 µM) it was 1.93% (active); in the assay on HCT-116 colon (0.0025 µM), 76.1% (inactive); in the assay on HCT-116 colon (1 µM) it was 8.95% (active); in the assay with HCT-116 colon (2.5 µM) it was 28.1% (inactive). The growth is 2.8% (active) in the assay with HCT-116 colon (10 µM); 84.7% (inactive) in the assay with HCC-2998 colon (0.0025 µM); 59.8% (inactive) in the assay on HCC-2998 colon (1 µM); -13.3% (active) in the assay with HCC-2998 colon (2.5 µM); -54.4% (active) in the assay on HCC-2998 colon (10 µM); 93.1% (inactive) in the assay on KM12 colon (0.0025 µM). The growth in the assay with KM12 colon (1 µM) is 32.1% (inactive); in the assay on KM12 colon (10 µM), 4.23% (active).

`Nc1ccc2cc3ccc(N)cc3nc2c1`: the growth in the assay on T-47D breast (10 µM) was 102% (inactive) and 2.81% (active); in the assay on BT-549 breast (10 µM) it was 95.9% (inactive) and 69.1% (inactive); with MDA-MB-435 melanoma (10 µM), 103% (inactive) and 23.4% (inactive); with SW-620 colon (10 µM) it was 103% (inactive) and 10.5% (inactive); with HCT-116 colon (10 µM), 109% (inactive) and 3.02% (active); with HCC-2998 colon (10 µM), 110% (inactive) and 16.7% (inactive). Further, the growth with KM12 colon (10 µM) is 121% (inactive) and 9.1% (active).

For the molecule `CC(C)C(NC(=O)CN)C(=O)O` (stereo not given) (H-Gly-[ξV]-OH), the growth with T-47D breast (10 µM) was 102% (inactive); with BT-549 breast (10 µM), 83.4% (inactive) and 116% (inactive); in the assay on MDA-MB-435 melanoma (10 µM) it was 104% (inactive) and 101% (inactive); in the assay with SW-620 colon (10 µM), 117% (inactive) and 101% (inactive); in the assay on HCT-116 colon (10 µM), 96.9% (inactive) and 107% (inactive); in the assay with HCC-2998 colon (10 µM), 103% (inactive) and 106% (inactive). Further, the growth in the assay with KM12 colon (10 µM) was 109% (inactive) and 106% (inactive).

The record behind these values is PubChem BioAssay (NCI).
